# Records with an inconclusive call do not appear. A call without a number means that no potency is given here. A number with no mark means an inactive call. The source made the active and inactive calls. Calls come from the whole dose curve; as a rule, active = well fitted curve in the direction sought with a large enough effect in the repeat runs; inconclusive = weak or mixed curves; inactive = no such curve, though single readings can be large; an effect the other way counts as inactive or inconclusive.
# Assays:
# [1] = target: Cytochrome P450 2D6 (Homo sapiens) (UniProt P10635); test: Cytochrome P450 Family 2 Subfamily D Member 6 (CYP2D6) small molecule antagonists: luciferase reporter qHTS assay (AID 1671196); note: nearly all actives have a fitted effect of over 50% in size; note: potency is the fitted concentration of half-maximal effect; for activity change, negative = inhibition: series mostly up to about 120 µM
# Chain of Cytochrome P450 2D6 (Homo sapiens) (P10635 whole entry, looked up): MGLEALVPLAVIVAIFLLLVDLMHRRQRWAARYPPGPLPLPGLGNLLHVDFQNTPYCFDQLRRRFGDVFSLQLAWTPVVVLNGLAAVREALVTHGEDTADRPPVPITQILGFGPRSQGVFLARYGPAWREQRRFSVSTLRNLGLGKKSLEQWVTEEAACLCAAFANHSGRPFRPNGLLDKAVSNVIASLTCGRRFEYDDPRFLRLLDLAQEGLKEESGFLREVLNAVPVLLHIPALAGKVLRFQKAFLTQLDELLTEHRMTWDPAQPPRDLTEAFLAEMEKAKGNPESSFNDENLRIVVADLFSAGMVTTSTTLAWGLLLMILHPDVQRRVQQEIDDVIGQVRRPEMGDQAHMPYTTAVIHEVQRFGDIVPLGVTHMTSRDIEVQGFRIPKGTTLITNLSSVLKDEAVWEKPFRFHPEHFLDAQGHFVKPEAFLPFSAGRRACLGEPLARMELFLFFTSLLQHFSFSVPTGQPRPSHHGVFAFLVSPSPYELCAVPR
# In short: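 Read-out is luminescence from luciferin formed by CYP2D6 turnover of a proluciferin substrate, recorded as relative luminescence units. Reactions ran 1 h at room temperature after NADPH regeneration solution was added.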
# [2] = target: Cytochrome P450 2C19 (Homo sapiens) (UniProt P33261); test: Cytochrome P450 Family 2 Subfamily C Member 19 (CYP2C19) small molecule antagonists: luciferase reporter qHTS assay (AID 1671197); note: nearly all actives have a fitted effect of over 65% in size; note: potency is the fitted concentration of half-maximal effect; for activity change, negative = inhibition: series mostly up to about 120 µM
# Chain of Cytochrome P450 2C19 (Homo sapiens) (P33261 whole entry, looked up): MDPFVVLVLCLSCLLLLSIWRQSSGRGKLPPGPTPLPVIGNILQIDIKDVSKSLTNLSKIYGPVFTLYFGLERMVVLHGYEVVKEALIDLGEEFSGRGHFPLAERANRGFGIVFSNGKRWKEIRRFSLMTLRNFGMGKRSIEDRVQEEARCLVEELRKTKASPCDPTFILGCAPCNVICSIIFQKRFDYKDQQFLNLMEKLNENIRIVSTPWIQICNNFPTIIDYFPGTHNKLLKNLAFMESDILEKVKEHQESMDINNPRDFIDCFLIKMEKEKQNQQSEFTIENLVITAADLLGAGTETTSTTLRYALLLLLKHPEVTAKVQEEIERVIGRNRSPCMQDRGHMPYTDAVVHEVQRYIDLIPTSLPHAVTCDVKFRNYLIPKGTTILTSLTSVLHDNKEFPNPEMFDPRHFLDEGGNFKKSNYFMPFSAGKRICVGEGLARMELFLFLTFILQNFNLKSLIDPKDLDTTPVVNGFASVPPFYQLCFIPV
# In short: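 Light output is proportional to CYP2C19 activity: proluciferin substrate is converted to luciferin, then detected by a luciferin detection reagent that also stops the 1 h, 37C NADPH-driven reaction. Ketoconazole serves as positive control.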
# [3] = target: Cytochrome P450 2C9 (Homo sapiens) (UniProt P11712); test: Cytochrome P450 Family 2 Subfamily C Member 9 (CYP2C9) small molecule antagonists: luciferase reporter qHTS assay (AID 1671198); note: nearly all actives have a fitted effect of over 50% in size; note: potency is the fitted concentration of half-maximal effect; for activity change, negative = inhibition: series mostly up to about 120 µM
# Chain of Cytochrome P450 2C9 (Homo sapiens) (P11712 whole entry, looked up): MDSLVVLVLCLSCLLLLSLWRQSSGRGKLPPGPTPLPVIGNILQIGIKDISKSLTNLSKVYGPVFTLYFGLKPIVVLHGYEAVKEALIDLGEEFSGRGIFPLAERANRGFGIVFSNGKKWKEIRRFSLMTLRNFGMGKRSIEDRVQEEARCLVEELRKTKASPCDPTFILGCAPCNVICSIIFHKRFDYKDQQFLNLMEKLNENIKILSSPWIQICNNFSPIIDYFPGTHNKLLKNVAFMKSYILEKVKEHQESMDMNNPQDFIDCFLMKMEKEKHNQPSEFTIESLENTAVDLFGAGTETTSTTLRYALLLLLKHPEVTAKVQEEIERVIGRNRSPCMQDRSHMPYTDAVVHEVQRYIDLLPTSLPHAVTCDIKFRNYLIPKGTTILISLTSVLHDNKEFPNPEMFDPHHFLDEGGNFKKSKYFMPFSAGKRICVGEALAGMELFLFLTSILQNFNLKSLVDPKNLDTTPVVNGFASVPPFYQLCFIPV
# In short: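 CYP2C9 activity was measured with a P450-Glo proluciferin substrate. Enzyme–substrate mix was held with compound for 10 min at room temperature, then NADPH regeneration solution was added for 1 h at 37C. Luciferin product was read as luminescence.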
# [4] = target: Cytochrome P450 1A2 (Homo sapiens) (UniProt P05177); test: Cytochrome P450 Family 1 Subfamily A Member 2 (CYP1A2) small molecule antagonists: luciferase reporter qHTS assay (AID 1671199); note: nearly all actives have a fitted effect of over 50% in size; note: potency is the fitted concentration of half-maximal effect; for activity change, negative = inhibition: series mostly up to about 120 µM
# Chain of Cytochrome P450 1A2 (Homo sapiens) (P05177 whole entry, looked up): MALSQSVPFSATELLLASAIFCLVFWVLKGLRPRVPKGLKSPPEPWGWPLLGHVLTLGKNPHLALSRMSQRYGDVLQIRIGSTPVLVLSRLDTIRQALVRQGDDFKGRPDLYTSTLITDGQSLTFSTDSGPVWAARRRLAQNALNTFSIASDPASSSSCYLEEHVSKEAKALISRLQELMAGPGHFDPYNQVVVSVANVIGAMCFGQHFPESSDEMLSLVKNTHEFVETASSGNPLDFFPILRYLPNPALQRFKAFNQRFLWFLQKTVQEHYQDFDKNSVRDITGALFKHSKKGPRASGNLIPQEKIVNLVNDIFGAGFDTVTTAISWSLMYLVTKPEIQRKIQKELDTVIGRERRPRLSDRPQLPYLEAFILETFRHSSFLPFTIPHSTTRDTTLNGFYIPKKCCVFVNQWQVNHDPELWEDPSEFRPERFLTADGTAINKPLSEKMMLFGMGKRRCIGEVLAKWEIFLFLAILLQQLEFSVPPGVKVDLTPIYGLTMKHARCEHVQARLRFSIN
# In short: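 P450-Glo CYP1A2, 1536-well qHTS: enzyme/proluciferin substrate + cpd (DMSO), 10 min RT; NADPH regen, 1 h RT; detection reagent, 20 min; luminescence, RLU.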
# [5] = target: Voltage-gated inwardly rectifying potassium channel KCNH2 (Homo sapiens) (UniProt Q12809); test: Human Ether-a-go-go-Related Gene (hERG) channel small molecule antagonists: fluorescence cell-based qHTS assay (AID 1671200); note: series mostly up to about 77 µM; nearly all actives have a fitted effect of over 50% in size
# Chain of Voltage-gated inwardly rectifying potassium channel KCNH2 (Homo sapiens) (Q12809 whole entry, looked up): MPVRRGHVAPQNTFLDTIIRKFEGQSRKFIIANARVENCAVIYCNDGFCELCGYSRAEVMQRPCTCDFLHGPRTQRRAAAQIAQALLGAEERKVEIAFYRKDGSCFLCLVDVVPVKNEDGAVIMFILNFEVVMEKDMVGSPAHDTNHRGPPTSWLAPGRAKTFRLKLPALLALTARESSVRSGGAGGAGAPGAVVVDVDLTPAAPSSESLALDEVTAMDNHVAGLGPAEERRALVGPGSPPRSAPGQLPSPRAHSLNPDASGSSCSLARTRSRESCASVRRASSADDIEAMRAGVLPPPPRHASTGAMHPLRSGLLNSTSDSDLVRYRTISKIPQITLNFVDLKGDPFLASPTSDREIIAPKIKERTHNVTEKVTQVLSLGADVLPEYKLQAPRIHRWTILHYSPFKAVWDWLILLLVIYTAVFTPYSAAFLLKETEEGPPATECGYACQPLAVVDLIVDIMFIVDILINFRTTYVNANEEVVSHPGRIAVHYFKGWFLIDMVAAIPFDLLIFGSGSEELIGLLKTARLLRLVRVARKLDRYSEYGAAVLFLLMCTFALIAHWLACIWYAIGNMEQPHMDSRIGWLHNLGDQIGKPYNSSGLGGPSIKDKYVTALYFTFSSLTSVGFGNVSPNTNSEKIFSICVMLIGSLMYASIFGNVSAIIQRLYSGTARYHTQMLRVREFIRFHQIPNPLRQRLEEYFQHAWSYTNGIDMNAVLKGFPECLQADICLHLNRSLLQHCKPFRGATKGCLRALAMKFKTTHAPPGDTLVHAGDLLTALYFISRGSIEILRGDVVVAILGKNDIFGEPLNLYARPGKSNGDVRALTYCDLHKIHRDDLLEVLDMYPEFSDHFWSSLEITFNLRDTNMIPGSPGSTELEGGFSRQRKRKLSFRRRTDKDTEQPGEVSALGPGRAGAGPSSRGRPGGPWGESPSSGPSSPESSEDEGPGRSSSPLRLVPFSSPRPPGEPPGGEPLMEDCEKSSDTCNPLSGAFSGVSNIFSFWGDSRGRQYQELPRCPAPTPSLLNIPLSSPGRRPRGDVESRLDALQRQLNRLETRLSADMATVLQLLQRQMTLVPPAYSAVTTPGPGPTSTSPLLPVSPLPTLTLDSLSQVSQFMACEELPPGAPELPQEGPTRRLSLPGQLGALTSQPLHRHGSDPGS
# In short: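 Thallium flux as potassium surrogate: FluxOR II dye loaded 1 h at room temperature into hERG-expressing U2OS cells, then stimulus buffer added after 10 min. Kinetic 480 nm excitation/540 nm emission read, 2 min.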
# [6] = target: Cytochrome P450 3A4 (Homo sapiens) (UniProt P08684); test: Cytochrome P450 Family 3 Subfamily A Member 4 (CYP3A4) small molecule antagonists: luciferase reporter qHTS assay (AID 1671201)
# Chain of Cytochrome P450 3A4 (Homo sapiens) (P08684 whole entry, looked up): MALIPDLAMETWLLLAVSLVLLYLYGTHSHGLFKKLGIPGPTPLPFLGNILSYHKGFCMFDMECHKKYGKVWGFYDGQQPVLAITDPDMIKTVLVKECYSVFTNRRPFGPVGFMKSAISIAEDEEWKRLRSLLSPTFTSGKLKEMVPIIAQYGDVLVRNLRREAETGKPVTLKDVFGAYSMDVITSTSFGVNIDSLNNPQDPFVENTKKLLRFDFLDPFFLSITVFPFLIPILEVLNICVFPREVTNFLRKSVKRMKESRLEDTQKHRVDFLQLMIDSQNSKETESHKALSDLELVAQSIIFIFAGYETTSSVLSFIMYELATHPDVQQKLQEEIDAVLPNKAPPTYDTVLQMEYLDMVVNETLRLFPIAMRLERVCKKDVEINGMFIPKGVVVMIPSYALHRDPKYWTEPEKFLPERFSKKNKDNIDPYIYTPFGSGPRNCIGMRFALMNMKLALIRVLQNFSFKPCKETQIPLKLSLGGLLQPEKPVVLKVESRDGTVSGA
# In short: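 Recombinant human CYP3A4 converts a proluciferin substrate to luciferin over 1 h at room temperature after NADPH regeneration solution is added (compound preincubated 10 min); detection reagent stops reaction, luminescence read 20 min later as relative units.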
compound,measurement,setting,value
CN(C)C(=O)CNC(=O)Cc1ccccc1,Potency,[1],inactive
same,Potency,[2],inactive
same,Potency,[3],inactive
same,Potency,[4],inactive
same,Potency,[5],inactive
same,Potency,[6],inactive
CC(=O)NCCCCCC(=O)O,Potency,[1],inactive
same,Potency,[2],inactive
same,Potency,[3],inactive
same,Potency,[4],inactive
same,Potency,[5],inactive
same,Potency,[6],inactive
COc1ccc(C2CNC(=O)C2)cc1OC1CCCC1 (stereo not drawn),Potency,[1],inactive
same,Potency,[2],inactive
same,Potency,[3],inactive
same,Potency,[4],13.8 µM (active)
same,Potency,[5],inactive
same,Potency,[6],inactive
CC(C)CCCCOC(=O)c1ccccc1C(=O)OCCCCC(C)C,Potency,[1],inactive
same,Potency,[2],31.8 µM (active)
same,Potency,[3],17.9 µM (active)
same,Potency,[4],17.9 µM (active)
same,Potency,[5],inactive
Cc1cc2cc3c(C)cc(=O)oc3c(C)c2o1,Potency,[1],inactive
same,Potency,[2],inactive
same,Potency,[3],inactive
same,Potency,[4],6.45 µM (active)
same,Potency,[5],inactive
CCOC(=O)[C@H](CCc1ccccc1)N[C@@H](C)C(=O)N1C(=O)N(C)C[C@H]1C(=O)O,Potency,[1],inactive
same,Potency,[2],inactive
same,Potency,[3],inactive
same,Potency,[4],inactive
same,Potency,[5],inactive
same,Potency,[6],inactive
C[Si](C)=O,"activity change, negative = inhibition",[1],-1.51% [at 10.5 µM]
same,"activity change, negative = inhibition",[2],-11.8% [at 10.5 µM]
same,"activity change, negative = inhibition",[3],-9.3% [at 10.5 µM]
same,"activity change, negative = inhibition",[4],-21% [at 10.5 µM]
same,"activity change, negative = inhibition",[5],1.17% [at 6.97 µM]
same,"activity change, negative = inhibition",[6],-1.04% [at 10.5 µM]
CC(C)(C)NC(N)=O,Potency,[1],inactive
same,Potency,[2],71 µM (active)
same,Potency,[3],inactive
same,Potency,[4],17.8 µM (active)
same,Potency,[5],inactive
same,Potency,[6],inactive
Cc1cc(Cl)c(C)cc1Cl,Potency,[1],inactive
same,Potency,[2],inactive
same,Potency,[3],inactive
same,Potency,[4],inactive
same,Potency,[5],inactive
same,Potency,[6],inactive
CCCCNC1CC(C)(C)NC(C)(C)C1,Potency,[1],28.3 µM (active)
same,Potency,[2],inactive
same,Potency,[3],inactive
same,Potency,[4],inactive
same,Potency,[5],inactive
same,Potency,[6],inactive
